Only some compounds are listed: those with a hit (about 3.4% of all), similar ones and a draw of the others.
MITF inh: inhibitors of human MITF; AlphaScreen MITF homodimerization, bead proximity signal; inhibition, % at 2.6 µM; hit rate 0.91% among 650,000; AID 1259374; in the data active = inhibition above about 50%
TEAD-YAP block: TEAD-YAP interaction inhibition. hit rate 1.4% among 640,000. HEK-TIYL cells, TEAD-Gal4/YAP UAS-luciferase luminescence. inhibition, % at 9.12 µM; in the data active = inhibition above about 32%
FBW7 activator: activators of human E3 ligase FBW7; Q969H0; AlphaScreen FBW7–phospho-cyclin E peptide binding, activator screen; normalized activity (activation), % at 26.1 µM; hit rate 0.13% among 650,000; AID 1259310; in the data active = normalized activity above about 1.9%;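 note: purified mutant Fbw7 with reduced substrate affinity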
Target sequence (Q969H0 whole entry, looked up): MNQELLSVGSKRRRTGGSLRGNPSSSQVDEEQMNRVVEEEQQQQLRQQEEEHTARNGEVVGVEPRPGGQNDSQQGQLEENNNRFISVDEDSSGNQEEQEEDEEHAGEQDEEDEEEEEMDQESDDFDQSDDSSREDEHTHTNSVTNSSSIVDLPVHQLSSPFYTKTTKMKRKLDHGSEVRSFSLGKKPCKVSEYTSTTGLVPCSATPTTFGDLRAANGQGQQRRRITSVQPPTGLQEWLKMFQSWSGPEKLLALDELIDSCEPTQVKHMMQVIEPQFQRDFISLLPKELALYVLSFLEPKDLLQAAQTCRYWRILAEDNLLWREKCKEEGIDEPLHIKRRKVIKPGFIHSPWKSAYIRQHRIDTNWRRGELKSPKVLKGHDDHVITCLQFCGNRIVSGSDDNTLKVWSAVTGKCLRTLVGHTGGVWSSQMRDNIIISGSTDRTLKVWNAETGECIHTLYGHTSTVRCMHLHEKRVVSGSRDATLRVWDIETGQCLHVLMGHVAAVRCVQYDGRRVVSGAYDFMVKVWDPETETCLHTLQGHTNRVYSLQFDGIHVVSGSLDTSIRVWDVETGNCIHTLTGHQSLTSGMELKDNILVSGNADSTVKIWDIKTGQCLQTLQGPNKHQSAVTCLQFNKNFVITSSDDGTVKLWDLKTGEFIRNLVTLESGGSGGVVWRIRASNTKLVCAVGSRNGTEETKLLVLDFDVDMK
GPR151 activ: human GPR151 activation; Q8TDV0; PathHunter beta-arrestin GPR151 cells, luminescence; activation, % at 11.2 µM; hit rate 1% among 650,000; AID 1508602; in the data active = activation above about 4.9%
Large screens that a line does not name were inactive.

Cc1ccc[n+](C(C)C(=O)c2ccccc2)c1 (configuration not stated)	none
CCOc1ccc(C(=O)Nc2cccc(C)n2)cc1	TEAD-YAP block 43
CN1C(=O)c2ccccc2C(C(=O)NC2CCCCCC2)C1c1cccs1 (configuration not stated)	none
CC1C/C(=C/c2ccccn2)C(=O)/C(=C/c2ccccn2)C1 (configuration not stated)	TEAD-YAP block 79.9
O=C(Nc1ccc(N2CCOCC2)cc1)c1cccc(Cl)n1	TEAD-YAP block 60
O=C(N/N=C/c1ccc(O)cc1O)c1cccs1	MITF inh 83
CCOc1cc(C2C3=C(CC(c4ccc(Cl)cc4)CC3=O)Nc3ccccc3N2C(C)=O)ccc1OCc1ccc(Cl)cc1 (configuration not stated)	none
CC(Sc1nccn1C)C(=O)NC(c1ccccc1)c1ccccc1 (configuration not stated)	none
CCNc1nc(NCCN2CCOCC2)c2ncn(-c3ccccc3)c2n1	none
O=C(Nc1ccc(-c2cn3ccsc3n2)cc1)c1cccnc1Cl	TEAD-YAP block 46.0
O=C(Cn1c2c(c3ccccc31)CCC2)Nc1nccs1	TEAD-YAP block 34
COc1ccc(N2C(=O)/C(=C\c3ccc([N+](=O)[O-])o3)C(=O)NC2=S)cc1	MITF inh 79
Cc1oc2c(c1C(=O)NCC1CCCO1)C(=O)c1ccccc1C2=O (configuration not stated)	TEAD-YAP block 77
O=C(Nc1ccc(-c2cn[nH]n2)cc1)C1COc2ccc(F)cc2C1 (configuration not stated)	TEAD-YAP block 34
CNCCOc1cc(-c2cn[nH]c2)ccc1NC(=O)C1COc2ccc(OC)cc2C1 (configuration not stated)	none
COc1ccccc1C(=O)N1CCN(C(=O)c2cccnc2)CC1	none
CCc1ccc(C(=O)NC(CCSC)C(=O)NCCc2ccccc2)cc1 (configuration not stated)	none
O=C1COc2cc(S(=O)(=O)Nc3cc(C(F)(F)F)cc(C(F)(F)F)c3)ccc2N1	FBW7 activator 7.8
NC(=O)C1CCN(C(=S)NC(=O)c2ccc(Cl)cc2)CC1	FBW7 activator 2.3
N#Cc1cc2c(nc1SCC(=O)N1CCOCC1)CCCCC2	TEAD-YAP block 83
CC(=O)NC1=NC(=O)/C(=C/c2cc(C)n(-c3cccc(C(=O)O)c3)c2C)S1	MITF inh 75
CC(Sc1nnc(C(F)(F)F)n1N)C(=O)NC(c1ccccc1)c1ccccc1 (configuration not stated)	TEAD-YAP block 33
O=C(N/N=C/c1ccccn1)c1cccc2ccccc12	none
Oc1ccc(/C=N/Nc2nnc3c(n2)[nH]c2ccccc23)c(O)c1	TEAD-YAP block 56
Cc1cc(/C=C(\C#N)C(=O)O)c(C)n1CC(C)C	none
Cc1nn2c(=O)c3c4c(sc3nc2c2ccccc12)CCCC4	TEAD-YAP block 52
CC(=NCCO)c1c(-c2ccccc2)[nH]n(-c2nc3ccccc3s2)c1=O	none
COC(C(=O)N1CCc2c(cnc(C)c2CNC(=O)c2ccc(=O)[nH]n2)C1)c1ccccc1 (configuration not stated)	none
CCOC(=O)c1c(NC(=O)c2nn3c(c2Br)NC(c2ccc(OC)cc2)CC3C(F)(F)F)sc2c1CCCCC2 (configuration not stated)	none
CC(C)N(CCNc1nc(Nc2ccccn2)nc2c1ncn2-c1ccsc1)C(C)C	none
O=C(NCc1nnc(SCc2ccccc2)o1)c1ccc(F)cc1	TEAD-YAP block 58
Cc1nnnn1/C(=C\c1ccccc1)C(=O)N[C@H](c1nc2ccccc2[nH]1)C(C)C	TEAD-YAP block 49
CCOc1cc(/C=N/N=C2/NC(=O)CS2)ccc1OC(=O)c1ccc(OC)cc1	none
CCC(Nc1ccccc1)C(=O)N/N=C/c1ccc(O)cc1O (configuration not stated)	none
Cc1ccc(/C=C2\N=C(c3ccc(Cl)c(Cl)c3)OC2=O)cc1	none
O=C(c1nn2c(C(F)(F)F)cc(-c3ccccc3)nc2c1Br)N1CCCc2ccccc21	none
COc1cccc(NC(=O)c2cc(C(C)C)n(-c3nc4ccccc4s3)n2)c1	TEAD-YAP block 48
CC(C)(C)c1ccc(O)c(/C=N/NC(=O)c2ccc3c(c2)OCCO3)c1	TEAD-YAP block 45
Cc1ccc(C(=O)NCc2cccs2)cc1C	none
CC1CCCCC1NC(=O)CN(C)S(=O)(=O)c1ccc2nc(-c3ccccc3)[nH]c2c1 (configuration not stated)	MITF inh 54
Cc1ccc2c(c1)C=C/C(=C\c1cccc[n+]1C)N2C	TEAD-YAP block 84
CC1CCC(NCC(O)COc2ccc(S(=O)(=O)N3CCCC3)cc2[N+](=O)[O-])CC1 (configuration not stated)	none
CCNC(=O)N1CCC(Cn2c(COc3ccccc3)nc3ccccc32)CC1	none
COc1cccc(/C=N/NC(=O)c2cccc(Br)c2)c1O	TEAD-YAP block 64
O=C(/C=C/c1ccccc1)Nc1ccc(-c2ccnc(-c3ccc(NC(=O)/C=C/c4ccccc4)cc3)n2)cc1	none
C/C(=N\Nc1ncc(Cl)cc1Cl)c1ccccn1	TEAD-YAP block 82
Cc1cc(=O)n2nc(N3CCCC3C(=O)NCCCN3CCOCC3)sc2n1 (configuration not stated)	none
CC(Nc1ccc(-c2ccc(O)cc2)cn1)c1ccc(F)cc1 (configuration not stated)	none
c1cn(-c2ccc(Nc3ncc4ccc(-c5cn[nH]c5)cc4n3)cc2)cn1	TEAD-YAP block 96
CCCCn1nc(C(N)=O)c2ccccc2c1=O	none
O=C1CCCN1CCCNc1nc(Nc2ccncc2)nc2c1ncn2-c1ccccc1	TEAD-YAP block 55
CCN1C(=O)CC(CC(=O)N2C[C@H]3C[C@@H](C2)c2cccc(=O)n2C3)(c2ccccc2C)C1=O (some centres not stated)	none
CC(=O)NC(c1ccc(Cl)cc1Cl)c1cc(Cl)c2cccnc2c1O (configuration not stated)	none
CCOC(=O)c1cnc2ccccc2c1Nc1ccc(O)cc1	none
O=C(NCCc1ccccc1)C(=O)N1CCCC1	none
COc1ccccc1CN1CCc2c(nc(N3CCC(C)CC3)[nH]c2=O)C1	none
CCOC(=O)c1c(C)oc2c(Cl)cc(NS(=O)(=O)c3ccc(OCC)cc3)cc12	TEAD-YAP block 56
CS(=O)(=O)C1Cc2ccccc2CN1C(=O)Nc1ccc(Cl)cc1Cl (configuration not stated)	none
O=S(=O)(/N=C(\Nc1nccs1)c1ccccc1)c1cccs1	none
COc1cc(C(=O)N2CCN(Cc3ccc(C)cc3)CC2)cc(OC)c1OC	none
COc1cc(C(=O)/C=C/Nc2ccc(Br)cc2)cc(OC)c1OC	TEAD-YAP block 38
Fc1cncc(-c2ccnc(Nc3ccc(-c4cnn(CCN5CCOCC5)c4)cc3)n2)c1	none
O=C(N(c1ccc(Cl)cc1)C1C=CS(=O)(=O)C1)C12CC3CC(CC(C3)C1)C2 (configuration not stated)	none
CC(=O)c1ccc(-c2cc(F)cc3c2OC(CNC(=O)/C=C/c2cccnc2)C3)s1 (configuration not stated)	TEAD-YAP block 33
O=S(=O)(NCCc1nnc2ccc(SCc3ccc(F)cc3)nn12)c1ccccc1	none
CCOc1ccccc1CNCc1c(C(=O)O)n(Cc2ccc(F)cc2)c2ccccc12	none
COCc1oc2ccc(NS(=O)(=O)c3ccc(C)cc3)cc2c1C(=O)OC	TEAD-YAP block 55.0
COc1ccc(OC)c(CN2CCSCC2)c1	none
COc1cccc(/C=N/NC(=O)c2ccc(-c3ccccc3)cc2)c1O	TEAD-YAP block 83
CCOc1ccc(-c2n[nH]c3c2C(c2cc(OC)ccc2OC)NC3=O)cc1 (configuration not stated)	TEAD-YAP block 51
CCN1/C(=C/c2cccc[n+]2C)Sc2ccc(C)cc21	TEAD-YAP block 52
